Entries with a potency or affinity are not part of this list. Unmarked numbers belong to inactive results.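 How the source made its calls: active means cell killing whose fitted half-effect concentration is at most twice the top valid dose tested; inconclusive means flat curve with 30 to 70% killing, or a poor fit; inactive means effect in the rising direction, plus the rest.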
Test: A549 cell cytotoxicity, dose response, cytotoxicity control, ATP luminescence, cherry-pick, set 2 (AID 1053124);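 further: 0% = neutral control wells and -100% = mitoxantrone 10 µM positive control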
Settings: A549 viability, ATP luminescence (CellTiter-Glo), 72 h; series mostly up to 26 µM; activity change, negative = cytotoxicity: at the top concentration

Row | SMILES | activity change, negative = cytotoxicity [%]
1 | Nc1cccc2c1C(=O)N(c1ccccc1)C2=O | -10.7
2 | CCOCCCNc1c(CC)c(C)c(C#N)c2nc3ccccc3n12 | -3.14
3 | N#Cc1c(NCCCO)nc(NCc2ccccc2)c2c1CCN(Cc1ccccc1)C2 | 0.764
4 | Nn1c(SCC(=O)N2CCCC2)nnc1-c1cccs1 | 2.35
5 | Cc1cc(OC(=O)c2ccccc2Cl)ccc1N1C(=O)CCC1=O | -0.659
6 | Clc1ccccc1C1=CC(c2ccco2)n2ncnc2N1 (centres undefined) | -3.99
7 | CC(=O)OC[C@@H]1CN(Cc2ccccc2)C[C@H](n2cnc3c(N(C)C(C)C)ncnc32)O1 | -4.33
8 | CC(=O)c1sc(N/N=C\c2ccc(N(C)C)cc2)nc1C | -11.1
9 | CCOc1ccc(C2C(C#N)=C(N)Oc3cc(O)ccc32)cc1OCC (centres undefined) | 0.803
10 | COc1ccc(C2C(C#N)=C(N)Oc3cc(O)ccc32)cc1Cl (centres undefined) | -5.72
11 | CCOC(=O)c1oc2c(CN3CCN(CCO)CC3)c(O)c(CC)cc2c(=O)c1-c1nc2ccccc2s1 | -9.72
12 | O=C(CCCN1C(=O)CSc2ncccc21)N1CCN(Cc2ccccc2)CC1 | -2.8
13 | Cc1cccn2c(=O)c3cc(C(N)=S)c(=N)n(CCCN4CCOCC4)c3nc12 | 2.11
14 | CCN(CC)c1ccc2cc(C(N)=O)c(=O)oc2c1 | 0.837
15 | Cc1cc(CNC(=O)c2ccc3c(c2)OCO3)c2ccccc2n1 | -25.7
16 | O=C(O)c1cccc(Nc2nc(-c3cc4ccccc4oc3=O)cs2)c1 | -7.33
17 | [O-]/[N+](=C/c1ccccc1)c1ccccc1 | 1.21
18 | CCCCn1nc(NC(=O)c2cccs2)c2cc3cc(OC)ccc3nc21 | -4.77
19 | N#Cc1c2ccc(O)cc2n2ccccc12 | -20.3
